In all, about 44,000 compounds went through this assay and about 370 (0.84%) were called active. The rule behind the calls is not given here. Shown is part of a subset that was picked to be rich in actives.

A short description of this test: inducers of TAG accumulation in Chlamydomonas, primary screen, qHTS, Chlamydomonas reinhardtii (AID 1159537).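 Note: hits raise Nile Red signal meaning more stored TAG.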 Conditions: Nile Red fluorescence, 72 h, screened at 10 µM (by protocol). (In general: In qHTS, concentration-response curves come from the screen itself.)
On to `O=C(Nc1ccccc1F)C1CC(=O)N(c2ccccc2F)C1` (stereo unspecified), for which the molecule was classed as inactive.

`O=C(NCc1cccnc1)C(CCO)Sc1nc2sc3c(c2c(=O)[nH]1)CCCC3` (stereo unspecified): the outcome was inactive.

In the case of `O=C1CC(N2CCCCCC2)C(=O)N1c1ccccc1` (stereo unspecified), the outcome was inactive.

Consider `COc1ccccc1N(CC(=O)NC12CC3CC(CC(C3)C1)C2)S(=O)(=O)c1ccccc1`, for which the result was inactive.

`CC(=O)Nc1ccc(CN2CCN(c3ccc(C(C)=O)cc3)CC2)cc1`: the call was inactive.

Take `COc1ccccc1/C=C(/C#N)c1nc2ccccc2[nH]1`: the outcome was inactive.

For `O=C(Nc1cccnc1)c1cccc(C(=O)Nc2cccnc2)c1`, the molecule was classed as inactive.

For the molecule `CC(=O)c1ccc(N2CCN(C(=O)c3c(F)c(F)cc(C)c3Cl)CC2)c(F)c1`, the call was inactive.

Consider `Cc1cc(C)c(S(=O)(=O)NCCCN2CCOCC2)cc1Br`, for which the molecule was called active.

Turning to `C=CCNC(=O)COc1ccc(C)cc1Br`, the result was inactive.

As to `COc1ccc(Nc2nc(Nc3ccc(OC)cc3)nc(N3CCNCC3)n2)cc1`, the result was inactive.

Consider `COc1cc(C(=O)Nc2sc3c(c2C(N)=O)CCC3)cc(OC)c1OC`, for which the result was inactive.

Regarding `COc1cc(/C=C(\C#N)c2nc3ccc(C)cc3[nH]2)c(Br)cc1O`, the call was inactive.

As to `CC(C(=O)NCc1ccncc1)N(c1ccccc1)S(C)(=O)=O` (stereo unspecified), the call was inactive.

In the case of `CCOc1ccccc1C(=O)Nc1ccc([N+](=O)[O-])cc1OC`, the outcome was inactive.

Consider `COCCN1C(=O)C(O)=C(C(=O)c2ccc(C)o2)C1c1cccc(Cl)c1` (stereo unspecified), for which the molecule was called inactive.

In the case of `Cc1ccc(C(C)C)c(OCC(O)CN2CCCC(C)C2)c1` (stereo unspecified), the outcome was inactive.

With `NC(N)=NS(=O)(=O)c1ccc(NC(=O)c2ccc([N+](=O)[O-])cc2)cc1`, the outcome was inactive.

As for `COc1cccc(NC(=O)Nc2nnc(-c3cccc(OC)c3)s2)c1`, the call was inactive.

`Cc1ccc(OCCOCCN2CCOCC2)c([N+](=O)[O-])c1`: the molecule was classed as active.

Take `COc1ccc(-c2cn3c4ccccc4n(CCN4CCOCC4)c3n2)cc1`: the molecule was called inactive.

`CS(=O)(=O)N(CC(=O)N1CCCCCC1)c1cccc(Cl)c1Cl`: the molecule was classed as inactive.

As for `CCC1CCC(N2CCN(CC)CC2)CC1` (stereo unspecified), the outcome was active.

Turning to `CCOc1ccc(N2C(=O)CC(SCC(=O)Nc3ccc(F)cc3)C2=O)cc1` (stereo unspecified), the call was inactive.

On to `Cc1ccc2c(Cl)c(C(=O)Nc3cc(S(N)(=O)=O)ccc3C)sc2c1`, for which the call was inactive.

For `CC(=O)c1ccc(NC(=O)c2ccc(CN(c3ccccc3)S(C)(=O)=O)cc2)cc1`, the outcome was inactive.

With `O=C(/C=C/c1ccc(-c2ccccc2Cl)o1)c1ccco1`, the molecule was called inactive.

As to `COc1cccc(NC(=O)CN2CCN(c3nc4ccc([N+](=O)[O-])cc4s3)CC2)c1`, the outcome was inactive.

Regarding `CCOc1ccc(NC(=O)Nc2nnc(Cc3ccc(OC)cc3)s2)cc1`, the result was inactive.

As for `Clc1ccc(OCCN2CCCCCC2)cc1`, the call was inactive.

With `Clc1ccc(CN2CCOCC2)c(Cl)c1`, the molecule was classed as inactive.

For `CC(C)COc1ccc(C(=O)Nc2ccc([N+](=O)[O-])cc2Cl)cc1`, the molecule was called inactive.

Consider `CC1(C)Cc2ccccc2/C(=C(\C#N)C(=O)Nc2cccc([N+](=O)[O-])c2)N1`, for which the molecule was classed as inactive.

Turning to `CC(=O)N(c1ccccc1)C1CC(C)Nc2ccccc21` (stereo unspecified), the molecule was called inactive.

Take `O=C(C1=C(O)C(=O)N(c2ncccn2)C1c1cccc([N+](=O)[O-])c1)c1ccco1` (stereo unspecified): the call was inactive.

Regarding `Clc1ccc(OCc2nc(-c3cccnc3)no2)c(Cl)c1`, the molecule was classed as inactive.

Take `O=C1CC(N2CCN(c3ccc([N+](=O)[O-])cc3)CC2)C(=O)N1c1cccc(Cl)c1` (stereo unspecified): the outcome was inactive.

Take `O=C(c1ccc([N+](=O)[O-])cc1)N1CCN(c2cccc(Cl)c2)CC1`: the result was inactive.

On to `CN1CCN(C(=O)c2sc3cc(Cl)ccc3c2Cl)CC1`, for which the call was active.

As to `Cc1ccc(CN2CCOCC2)c(C)c1`, the call was inactive.

Regarding `O=C(O)c1sc2cc(F)ccc2c1Cl`, the molecule was classed as inactive.

Regarding `O=C(NCC1CCNCC1)C(=O)NC1CCCCC1`, the molecule was called inactive.

Take `O=C(NCCc1ccc(F)cc1)C1CC(=O)N(c2ccccc2)C1` (stereo unspecified): the molecule was classed as inactive.

`O=C(Nc1ccc(C(=O)N2CCOCC2)cc1)C1COc2ccccc2O1` (stereo unspecified): the outcome was inactive.

`CS(=O)(=O)N(Cc1ccc(C(=O)Nc2cccnc2)cc1)c1ccccc1`: the call was inactive.

As for `O=S(=O)(Nc1cccc(O)c1)c1ccc(-c2ccccc2)cc1`, the molecule was classed as inactive.

Regarding `Cc1ccc(-c2nc(-c3cccnc3)no2)cc1Cl`, the outcome was inactive.

On to `CCOc1ccccc1NC(=O)COc1ccc(Br)c(C)c1`, for which the call was inactive.

On to `O=C(c1ccc(CN2CCOCC2)cc1)N(Cc1ccccc1)Cc1ccccc1`, for which the molecule was classed as active.

As for `COc1ccc(S(=O)(=O)N2CCN(c3ccccc3F)CC2)cc1OC`, the molecule was classed as inactive.

Consider `O=C1NCCCc2nc(N3CCOCC3)sc21`, for which the outcome was inactive.

Consider `O=C(CCCOc1ccc(Cl)cc1Cl)N1CCCC1`, for which the molecule was classed as inactive.

Turning to `COc1cccc(CN2CCN(C/C=C/c3ccccc3)CC2)c1OC`, the molecule was classed as inactive.

Take `COc1cc(C=O)ccc1OCCOc1ccc(C)cc1Br`: the call was inactive.

On to `COc1ccc(C(O)=C2C(=O)C(=O)N(CCN3CCOCC3)C2c2ccncc2)cc1C` (stereo unspecified), for which the result was inactive.

`O=C1CC(NCCc2ccccc2)C(=O)N1c1ccc(F)cc1` (stereo unspecified): the outcome was inactive.

Regarding `O=C(NC12CC3CC(CC(C3)C1)C2)c1ccccc1C(=O)NC12CC3CC(CC(C3)C1)C2`, the molecule was classed as inactive.

Consider `O=C(Nc1ccccc1)Nc1ccccc1C(=O)N1CCOCC1`, for which the call was active.

With `N#CC1=C(SCc2ccccc2)NC(=O)CC1c1ccc(Br)cc1` (stereo unspecified), the outcome was inactive.

On to `Cc1ccc(C(=O)c2ccc(N3CCN(C)CC3)c([N+](=O)[O-])c2)cc1`, for which the outcome was active.

On to `OCCN1CCN(C2CCN(Cc3ccc(Cl)cc3)CC2)CC1`, for which the molecule was called inactive.

On to `O=C(NCc1ccncc1)C(=O)NCc1ccco1`, for which the result was inactive.

As for `O=C(O)c1ccccc1C(=O)c1ccc(O)cc1O`, the outcome was inactive.

In the case of `Cc1ccc(C(=O)N(Cc2ccccc2)C(C)C)cc1[N+](=O)[O-]`, the molecule was classed as inactive.

As to `CCCCOc1ccc(N2C(=O)CC(N3CCN(c4ncccn4)CC3)C2=O)cc1` (stereo unspecified), the result was inactive.

Take `O=C1CC(N2CCN(c3ccccc3O)CC2)C(=O)N1c1ccc(Br)cc1` (stereo unspecified): the molecule was classed as inactive.

The values are drawn from PubChem BioAssay AID1159537 (DiRusso Lab, Biochemistry Department, University of Nebraska, 2015).
